GLP-1R agonist: agonists of human GLP-1 receptor | P43220 | HEK293 GLP-1R CRE-luciferase, luminescence, 4-6 h; cells express a hypersensitive GLP-1R form | Potency, µM (highest dose often 45.6 µM), for the others: top-dose activation, most hits filed as activators | 380,000 compounds, 0.007% hits | AID 624172; note: % of control where 0% means no effect
HEK293 tox: cytotoxic in the GLP-1 receptor inverse agonist counter-screen; 410,000 compounds, 0.13% hits; HEK293 cAMP-luciferase reporter cells, luminescence, 24 h; Potency, µM (doses to about 38.3 µM), without a hit: top-dose activity change, negative = inhibition, hits mostly inhibitors;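 note: loss of luciferase light is scored as toxicity; % is set by controls: 0 for no effect and ±100 for the full control effect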
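Compound-treated cells are incubated 24 hr at 37 deg C under 5% CO2 after a 12 hour attachment period, then luciferase detection reagent is added and luminescence is measured following 12 min at room temperature; lowered signal indicates toxicity.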
GLP-1R inv ag: acts as inverse agonist at human GLP-1 receptor; Potency, µM (titrated, usually from 38.3 µM), for inactives: at the top dose activity change, negative = inhibition, hits mostly inhibitors; P43220; HEK293 GLP-1R CRE-luciferase, luminescence, 24 h; GLP-1R form is constitutively active; 410,000 compounds, 1.6% hits; note: % is set by controls: 0 for no effect and ±100 for the full control effect; nearly all actives have a fitted effect of over 55% in size
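Using stably transfected HEK293 (constitutively active GLP-1R, cAMP-luciferase reporter), compounds were incubated 24 hr and luciferase measured by luminescence.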
PTHR1 ag: agonists of human PTHR1 parathyroid hormone receptor. Q03431. HEK293 GP2 PTHR1 cells, GloSensor cAMP luminescence, 1 h. Potency, µM (top dose mostly 115 µM), without a hit: at the highest dose activation, usual class: activators. 410,000 compounds, 0.075% hits; note: nearly all actives have a fitted effect of over 55% in size
Target sequence (Q03431 whole entry, looked up): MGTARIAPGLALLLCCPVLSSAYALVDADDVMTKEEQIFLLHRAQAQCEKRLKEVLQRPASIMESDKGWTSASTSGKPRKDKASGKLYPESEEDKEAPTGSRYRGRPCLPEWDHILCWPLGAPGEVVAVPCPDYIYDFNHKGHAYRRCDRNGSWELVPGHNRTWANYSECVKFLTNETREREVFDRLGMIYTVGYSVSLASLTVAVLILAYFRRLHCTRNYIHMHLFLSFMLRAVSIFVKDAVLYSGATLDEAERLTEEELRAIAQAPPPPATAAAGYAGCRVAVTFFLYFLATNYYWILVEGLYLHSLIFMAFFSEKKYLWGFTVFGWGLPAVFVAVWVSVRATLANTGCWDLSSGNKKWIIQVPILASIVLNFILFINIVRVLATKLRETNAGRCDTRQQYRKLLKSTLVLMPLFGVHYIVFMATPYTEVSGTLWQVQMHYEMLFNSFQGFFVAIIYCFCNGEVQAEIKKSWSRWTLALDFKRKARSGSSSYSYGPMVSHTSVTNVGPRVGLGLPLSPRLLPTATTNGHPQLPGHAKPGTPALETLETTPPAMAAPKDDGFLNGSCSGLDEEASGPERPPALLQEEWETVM
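HEK-293-derived GP2 cells expressing PTHR1 and a GloSensor cAMP reporter, 3,000/well, plated overnight, given luciferin plus IBMX (each 0.5 mM as added) for 1 h at 37 °C, then compound for 1 h at 37 °C. Luminescence was read after 15 min at room temperature.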
Active calls of the source: *; i = inactive; ? = inconclusive; · = no result shown; [ ] = dose if it differs, or a comment. Rows were chosen to be rich in hits. Some 1.7% of all compounds tested hit in one or more screens of this group. Calls come from the whole dose curve; as a rule, active = well fitted curve in the direction sought with a large enough effect; inconclusive = small, poorly fitted or top-dose-only effect, or another doubt; inactive = no such curve, though single readings can be large; an effect the other way counts as inactive or inconclusive. Potency is the fitted concentration of half-maximal effect.

SMILES	GLP-1R agonist	HEK293 tox	GLP-1R inv ag	PTHR1 ag
O=C(CNC1CCCCC1)Nc1cccc([N+](=O)[O-])c1	15.5%	-3.7%	-20.5%	-9.5%
COc1ccc(Cl)cc1NC(=O)CN(C)C(=O)CCSc1ccc(C)cc1	10.2%	1.8%	?	-48.8%
Cc1cc(C)cc(NC(=O)Nc2cc(S(=O)(=O)N(C)C)ccc2C)c1	11.8%	5.6%	10µM*	i
CCCc1ccc(C(=O)NNc2cc(Cl)ccc2Cl)cc1	-0.3%	-7.3%	1.26µM*	-21.3%
O=C(CSCc1ccc(F)cc1)N1CCc2c([nH]c3ccccc23)C1c1ccccc1 (configuration not stated)	·	-8.0%	7.94µM*	-11.6%
Cc1ccc(CNC(=O)C2CC(c3ccccc3F)=NO2)cc1 (configuration not stated)	0.0%	-19.7%	?	-20.6%
CN1/C(=C\C=C(/C#N)C(=O)Nc2ccc(Cl)cc2)C(C)(C)c2ccccc21	3.4%	27.7%	20.3%	i
CCOc1cccc(C2c3[nH]c4ccccc4c3CCN2C(=O)CSc2ccccc2)c1 (configuration not stated)	·	-0.2%	?	i
S=C(NCc1ccccc1)C(=S)NCc1ccccc1	10.5%	2.8%	10µM*	i
COc1ccc(Cn2c(O)c(C=Nc3ccc(O)cc3)c3ccccc3c2=O)cc1	-0.1%	-4.1%	8.91µM*	-2.6%
O=C(NCCCN1CCCC1)c1ccc2c(c1)N(Cc1ccccc1F)C(=O)c1ccccc1S2=O (configuration not stated)	-0.3%	-1.1%	8.91µM*	-27.5%
CC(C)C[C@@]12C(=O)N(c3cccc(Br)c3)C(=O)N1[C@H](c1ccc(F)cc1)[C@@H]1C(=O)N(C3CCCCC3)C(=O)[C@@H]12	-2.3%	-8.8%	?	-8.8%
CN(C)CC(CCC(CN(C)C)C(O)(c1ccccc1)c1ccccc1)C(O)(c1ccccc1)c1ccccc1 (configuration not stated)	18.8%	?	2.82µM*	i
O=C1c2ccccc2S(=O)(=O)N1Cc1nc2ccccc2s1	-20.5%	-6.9%	3.98µM*	-5.5%[57.5 µM]
N#CC(C#N)=C(N)CSc1cccc[n+]1[O-]	1.3%	4.47µM*	?	i
O=C(COC(=O)c1ccc2[nH]c3c(c2c1)CCCC3)Nc1ccccc1Cl	2.5%	-3.5%	10.7%	i
COc1ccc(Cl)cc1NC(=O)Cc1coc2c(C)c(C)ccc12	·	1.7%	?	-9.6%
CCN(CC)c1ccc(/C=N/Nc2nc(C)cc(C)n2)cc1	9.6%	?	11.2µM*	i
C=CCOC(=O)C1=C[C@@H](c2ccc(C(F)(F)F)cc2)[C@H](CCCO)[C@@H](OCC)O1	13.5%	-67.0%	6.31µM*	-2.0%
O=C(Nc1c(-c2ccccc2)nc2ccccn12)c1ccc(Br)cc1	-0.2%	-25.3%	11.2µM*	-12.3%
Cc1cc([N+](=O)[O-])c2ccccc2c1NS(=O)(=O)c1ccccc1	12.5%	-3.7%	10µM*	-17.2%
COc1ccc2c(=O)c(-c3ccc(C)cc3)c(-c3ccccc3)oc2c1	-2.6%	4.0%	7.94µM*	-8.3%
CC(C)=CCC/C(C)=C\CC/C(C)=C\CC/C(C)=C\CC1=C(C)C(=O)c2ccccc2C1=O	1.2%	·	·	·
CCOC(=O)C(C(=O)Nc1nccs1)C1CCCCC1 (configuration not stated)	5.9%	-2.7%	?	-0.4%[57.5 µM]
COc1ccc(C2C(C#N)=C(N)N(Nc3ccccc3)C3=C2C(=O)CC(C)(C)C3)cc1C (configuration not stated)	-11.9%	162.5%	?	-72.5%[57.5 µM]
CCN(c1ccccc1)S(=O)(=O)c1ccc(C(=O)N(CCCN(C)C)c2nc3cc4c(cc3s2)OCO4)cc1	9.3%	?	3.55µM*	-2.4%
CCOC(=O)c1cnc2ccc(OCC)cc2c1N1CCN(c2ccccc2F)CC1	·	-9.6%	?	-15.1%
COc1ccc(CN2C(=O)C(C)N(C(=O)c3c(F)cccc3F)c3ccccc32)cc1 (configuration not stated)	3.0%	5.0%	?	-29.8%
CCCc1cc(C(=O)Nc2ccc(C(=O)c3ccc(C)cc3)cc2)n(C)n1	-3.1%	-8.4%	5.62µM*	-27.0%
Cc1cc(/C=C(\C#N)C(=O)NCc2cccs2)c(C)n1-c1ccccc1F	7.4%	-5.3%	2.82µM*	-15.9%[57.5 µM]

Screening results: PubChem BioAssay, National Center for Advancing Translational Sciences (NCATS)
